Growth data for 15 compounds are collected here from PubChem BioAssay (NCI).

Where “and” joins values, the source holds several entries; their conditions need not be identical. Equal entries are not always repeated. Compounds without any hit were thinned out: in the full panel of roughly 83,000, 20% have a hit.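 Single-dose data. Exposure time 48 hours. Values below 10 considered active.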 Unmarked numbers belong to inactive results. Calls of active or inactive are those of the source.

The experiment concerns MDA-MB-468 breast. Put plainly: NCI-60 one-dose screen, 48 h (100 = growth as untreated, 0 = no growth, -100 = all killed). The following applies: 10 µM unless noted.
For the compound `COc1cc(C(=O)NNC(=O)c2ccccc2O)cc(OC)c1OC`, the growth was 103%.

`CN(C)CCOC1(Cc2ccc(Cl)cc2Cl)CCC(C(C)(C)C)CC1` (stereo not given): the growth is -77.6% (active) and -87.3% (active).

For the compound `CC1CCN(S(=O)(=O)c2ccc(S(=O)(=O)N3CCCC(c4nc5c(nnn5Cc5cccc(Cl)c5)c(=O)[nH]4)C3)cc2)CC1` (stereo not given), the growth is 27.7%.

Take `Cc1ccc(NC(=O)Cn2c(Br)nc3c2c(=O)n(C)c(=O)n3C)cc1`: the growth was 10.4%.

Turning to `CCCCCCCCCCNCCSS(=O)(=O)O`, the growth is 110%.

Regarding `CCOC(=O)c1ccc(Nc2ncnc3c2cnn3-c2cccc(F)c2)cc1`, the growth was 103%.

As for `CS(=O)(=O)c1nccc(-c2c(-c3ccc(F)c(OCc4ccccc4)c3)nc3sccn23)n1`, the growth was -68.8% (active).

As to `COc1cc(-c2nc3ccccc3[nH]2)ccc1OCc1nnc(-c2ccc(Br)cc2)o1`, the growth was 80.5%.

On to `NS(=O)(=O)c1ccc(Br)cc1`, for which the growth is 102%.

`O=C(Nc1nc(-c2ccccc2)cs1)c1cc(O)c(O)c(O)c1`: the growth was 46.3%.

`O=C1c2ccccc2C(=O)c2c(Nc3ccc(CCO)cc3)ccc(O)c21`: the growth is 38%.

For `COc1cnc2c(c1)C(=O)c1c-2n(CCCN2CCNCC2)c(=O)c2cc(F)ccc12`, the growth is -27.9% (active).

Take `CC(=O)Cc1cc(-c2cc(CC(C)=O)[nH]n2)n[nH]1`: the growth was 103%.

In the case of `Cc1cccc2sc(/N=C(\N)C(Br)Br)nc12`, the growth is -33.6% (active).

As for `COc1ccc(-c2nc(-c3nc4ccc(C)cc4[nH]3)c3ccccn23)cc1`, the growth was 45.4%.
